Tg IFNy HTS: T. gondii growth inhibition with IFN-gamma, primary screen, cell-based. Toxoplasma gondii growth in IFN-gamma-treated host cells; stronger effect = lower value. activity change, negative = inhibition, % (test concentration not listed). hit rate 3.8% among 69,000; in the data active means activity change below about -70%, passing the limit was not always enough;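 further: host cells are HeLa cells infected with Toxoplasma gondii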
Starred values were filed as active, the others as inactive; i = inactive; ! = a repeat was not active. Shown is part of a subset that was picked to be rich in hits.

SMILES	Tg IFNy HTS
COCC(=O)Nc1ccc2c(c1)CCC(=O)N2C	5.4
Cc1ccccc1-c1nc(Cn2c(=O)c3cccnc3n(-c3ccccc3)c2=O)c(C)o1	-49.5
CCc1nc(CN2CCCC2c2nc3ccc(C)cc3[nH]2)no1 (centres undefined)	10.3
COc1ccc(-c2nc(Nc3ccc(C)cc3)c3ccccc3n2)cc1	-43.2
C=C(C)Cc1c(C)nc(-c2ccc(Cl)cc2)nc1OC(=S)N(CC)CC	-98.2*
O=C(Nc1ccc(-c2nc(-c3ccccc3)co2)cc1)Nc1cccc(Cl)c1	-10.7
CCOc1ccc(NC(=O)CN2C(=O)CCc3cc(S(=O)(=O)N4CCC(C)CC4)ccc32)cc1	-25.6
COc1cccc(-c2nc(Cn3nnc(C(=O)Nc4ccccc4C)c3C)c(C)o2)c1OC	49.5
Cc1nc(N2CCCC2)nc2c1CCN(S(=O)(=O)c1ccccc1)CC2	-49.5
CN(Cc1cccnc1)C1CCN(C(=O)c2cccnc2)C(C(=O)O)C1 (centres undefined)	-4.6
Cc1nc(C)n(CCNC(=O)c2cc3ccccc3c(=O)s2)n1	21.4
COc1cc(NC(=S)NC(=O)c2cccs2)ccc1NC(=O)C(C)C	51.2
O=C1CCCN1CC1CN(CC2CCOC2)Cc2nccn2C1 (centres undefined)	0.1
COc1cc(N2CCC(N3CCN(C)CC3)CC2)ccc1Nc1ncc(Cl)c(Nc2ccccc2S(=O)(=O)C(C)C)n1	-83.1*
N#CCCNC(=O)c1cc2c(c3ccccc3n2CC2CC2)n1-c1ncccn1	-45.9
CC(C)CN(C[C@@H](O)[C@H](Cc1ccccc1)NC(=O)O[C@H]1CO[C@H]2OCC[C@H]21)S(=O)(=O)c1ccc(N)cc1	-72.1*
C=CCO[C@H]1CN(C(=O)c2cccc(C#N)c2)[C@H]2COC[C@@H]12	24.2
CCCCN1C(=O)c2cc(C(=O)N3CCN(c4ncccn4)CC3)nn2CC1(C)C(=O)NC1CCCC1 (centres undefined)	-7.8
CO[C@H]1CN(C)C(=O)c2cc(NC(=O)c3nc4ccccc4s3)ccc2OC[C@H](C)NC[C@@H]1C	-16.7
Cc1cc(C)n2nc(C(=O)N3CCCC4(C3)C(=O)Nc3ccccc34)cc2n1 (centres undefined)	-24.5
Cc1ccc(NC(=O)CN2C(=O)CCc3cc(Br)ccc32)cc1F	17.7
COc1ccc(-c2nc3c(s2)CN(S(=O)(=O)c2ccc(C)cc2)CC3)cc1	-76.2*
Cc1ccc2c(c1C)-n1cccc1C1(CCN(C(=O)Cc3ccccc3Cl)CC1)N2	213.3
Cc1nn(Cc2nc(-c3ccc(NC(=O)c4ccc(F)cc4F)cc3)oc2C)c(C)c1C	-100.6*
CCOc1cccc(-c2ccccc2-c2nnc(C)o2)c1	14.3
SMILES	Tg IFNy HTS
CCOc1ccc(-c2nc3c(s2)CN(S(=O)(=O)c2cc(F)ccc2C)CC3)cc1	-95.4*
Nc1nc2ccc(-c3nc4ccccc4[nH]3)cc2s1	470.1
Cc1c(-c2ccccc2)sc(N)c1C#N	-11.6
CCOCC1CN(Cc2ccc(F)cc2)Cc2nn(CC3CC3)cc21 (centres undefined)	8.8
CC(=O)[C@@]1(O)CC[C@H]2[C@@H]3C[C@H](C)C4=CC(=O)CC[C@]4(C)[C@H]3CC[C@@]21C	4.8
CCc1ccccc1OCCN(C)C(=O)c1ccc2nccn2c1	-7.4
N#Cc1c(N2C[C@@H]3NCCO[C@H]3C2)c(F)cc2c(=O)c(C(=O)O)cn(C3CC3)c12	-86.2*
Cc1ccc(S(=O)(=O)NCCc2sc(-c3ccc(Cl)cc3)nc2C)cc1	4.5
CCN1c2cc(C)ccc2-n2cccc2C12CCN(S(=O)(=O)c1cc(Cl)ccc1OC)CC2	-105.8*
CCCCc1cc(C)c2[nH]c(=O)cc(C)c2c1	-87.9*
Cc1nc(-c2ccc(F)cc2)sc1CCNC(=O)c1ccccc1Br	-13.7
Nc1nc(N)c(Cc2ccccc2)cc1Cc1ccccc1	159.6
CC1CCN(CC(C)(C)NC(=O)c2cc(-c3ccncc3)c3cnccc3n2)CC1	-14.0
Nc1nc2ccc(OC(F)(F)F)cc2s1	-93.6*!
CCN1c2cc(C)ccc2-n2cccc2C12CCN(C(=O)Nc1ccc(C)c(F)c1)CC2	22.0
Fc1ccc(-c2nc(N3CCN(c4ccccn4)CC3)ncc2-c2ncc[nH]2)cc1	-92.3*
CCC(=O)Nc1cccc(-c2cn3ccc(C)cc3n2)c1	-12.4
O=C1c2nccnc2C(=O)N1c1ccc(S(=O)(=O)N2CCOCC2)cc1	-19.7
COc1cc2cc(N)c(C3CCN(C(=O)C4CCCO4)CC3)nc2cc1OC (centres undefined)	1.6
O=C(c1cccnc1Oc1ccccc1)N1CCN(C2c3ccccc3-c3ccccc32)CC1	-33.7
O=C(O)CC1(CC(=O)Nc2ccc(OC(F)(F)F)cc2)CCCC1	35.9
O=C(CN1C(=O)CCc2cc(S(=O)(=O)N3CCCCC3)ccc21)NC1CCCc2ccccc21 (centres undefined)	-13.5
C=C(NC(=O)C(=C)NC(=O)c1csc(C2=N[C@H]3c4csc(n4)[C@H]4NC(=O)c5csc(n5)[C@H]([C@@](C)(O)[C@@H](C)O)NC(=O)[C@H]5CSC(=N5)/C(=C/C)NC(=O)[C@H]([C@@H](C)O)NC(=O)c5csc(n5)[C@]3(CC2)NC(=O)[C@H](C)NC(=O)C(=C)NC(=O)[C@H](C)NC(=O)[C@H](C(C)CC)N[C@@H]2C=Cc3c([C@H](C)O)cc(nc3[C@H]2O)C(=O)O[C@@H]4C)n1)C(N)=O (some centres undefined)	-55.7
N#Cc1cnc(Sc2nnc(-c3ccc(Cl)cc3)n2Cc2ccccc2)nc1N	-42.0
Cc1ccc2c(c1)cc(S(=O)(=O)c1ccccc1)c(=O)n2CC(=O)NC1CCCC1	-19.8
SMILES	Tg IFNy HTS
COc1ccc(CNC(=O)Cn2ncc3c(N4CCCCCC4)ncnc32)cc1	6.3
CC(C)c1ccc(C(=O)Nc2ccccc2)cc1	-9.2
O=C(Cn1ncc2c(N3CCCCCC3)ncnc21)NCc1ccc(F)cc1	-98.6*
Cc1nc(C)c(C(=O)Nc2ccc3c(c2)CN(Cc2ccccc2)C3)o1	0.4
Cc1ccc(-c2nc3c(s2)CN(S(=O)(=O)c2ccc(C)c(C)c2)CC3)cc1	-24.5
Cc1nc(-c2nc(C(=O)C3CC3)c3ccccn23)cn1C(C)C	28.3
Cc1nc(-c2ccc(F)cc2)sc1CCNC(=O)C(=O)Nc1cccc(Cl)c1	2.1
COCCN1C(=O)CCc2cc(NC(=O)C3CC3)ccc21	45.2
CCCCN(C1CCN(C(C)=O)CC1)S(=O)(=O)c1ccc2[nH]c(=O)ccc2c1	87.1
Cc1ccc(NC(=O)c2nc(Nc3ccc(Cl)cc3)c3ccccc3n2)cc1F	-57.5
CC(C)COCC1CN(Cc2cnn(C)c2)Cc2ncn(C)c21 (centres undefined)	-4.0
COc1cc(OC)cc(C(=O)NCCc2csc(-c3ccc(Cl)cc3)n2)c1	-43.5
CC(C)c1ccc(NS(=O)(=O)c2cc3c4c(c2)CCN4C(=O)CC3)cc1	-76.5*
Nc1ncnc2c1c(-c1cccc(OCc3ccccc3)c1)cn2C1CC(CN2CCC2)C1 (centres undefined)	-85.4*
CSc1ccc(C(=O)C2CCCN(S(=O)(=O)c3ccccc3)C2)cc1 (centres undefined)	-29.6
Cc1ccc(C)c(NCc2n[nH]c(=S)n2-c2ccccc2)c1	5.0
COc1ccc(CN2Cc3cn(C)nc3C(COCC3CC3)C2)cc1 (centres undefined)	19.8
O=S(=O)(N1CCCC1)N1CCCCC1CCc1ccccc1 (centres undefined)	-5.8
CN(Cc1ccoc1)c1ccc(-c2nccn2C)nn1	66.7
CCCNC(=O)N(C)C[C@@H]1Oc2cc(C#C[C@H](C)O)ccc2S(=O)(=O)N([C@@H](C)CO)C[C@H]1C	50.1
CCN1C(=O)CO[C@H]2CN(C(=O)c3cnc4ccccc4c3)C[C@@H]21	-24.9
COc1ccc(C[C@H]2CN(S(C)(=O)=O)CC[C@H]2OCC2CC2)cc1	-3.9
COc1ccc2c(c1)OCC(Cc1ccc(OC)c(OC)c1)C2=O (centres undefined)	-3.4
